Assay results: PubChem BioAssay (NCI)
The panel holds about 79,000 compounds, 15% with a hit somewhere; the sample as a whole holds those more often. Cut-off read from the data, not from the text of the source: active = growth inhibition above about 70%; inactive = the rest.

Columns and labels:
[1] = NCI Yeast Anticancer Drug Screen. Data for the rad50 strain (AID 155);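 note: 0% = growth of vehicle-only cultures of the same strain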; conditions: S. cerevisiae rad50 strain growth inhibition; at 50.0 µM; hits give high values
Method in brief: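 Relative growth inhibition (compound vs vehicle) was measured in yeast with a defined repair-gene alteration.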

[2] = NCI Yeast Anticancer Drug Screen. Data for the mec2-1 strain (AID 157); conditions: S. cerevisiae mec2-1 strain, at 50.0 µM, hits give high values
Method in brief: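 Cells of the genetically defined mec2-1 yeast strain are incubated with test compound. Inhibition of growth is calculated against vehicle-treated controls.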

[3] = NCI Yeast Anticancer Drug Screen. Data for the sgs1 mgt1 strain (AID 161);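 note: 0% = growth of cultures given vehicle only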; conditions: S. cerevisiae sgs1 mgt1 strain, at 50.0 µM, hits give high values
Method in brief: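 Mutant yeast exposed to compound; growth scored against vehicle-only wells.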

[4] = NCI Yeast Anticancer Drug Screen. Data for the cln2 rad14 strain (AID 165);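 note: 0% = growth equal to vehicle treated cultures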; conditions: S. cerevisiae cln2 rad14 strain, at 50.0 µM, hits give high values
Method in brief: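 The screen exposed genetically defined yeast (cln2 rad14) to test compounds and scored growth inhibition relative to vehicle-treated controls.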

[5] = NCI Yeast Anticancer Drug Screen. Data for the bub3 strain (AID 167); conditions: S. cerevisiae bub3 mutant strain, at 50.0 µM, hits give high values
Method in brief: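 Screening used yeast with an engineered genetic alteration affecting cell cycle control. Compound-exposed cultures were compared with vehicle cultures, and reduced growth was taken as inhibition.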

[6] = NCI Yeast Anticancer Drug Screen. Data for the mlh1 rad18 strain (AID 175); conditions: S. cerevisiae mlh1 rad18 strain growth inhibition; at 50.0 µM; hits give high values
Method in brief: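 Compound-treated yeast growth, normalised to vehicle controls. Strain bears defined DNA repair mutations.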

Measured: growth inhibition

CN(CCC[N+](C)(C)C)C(=O)C(c1ccccc1)c1ccccc1
inactive: [1] 45% | [2] -0.25% | [3] 19.2% | [4] -9.55% | [5] 6.35% | [6] 2.7%

Cc1ccc(/[N+]([O-])=N/N2C(=O)c3ccccc3C2=O)cc1
inactive: [1] -15.4% | [2] -18.6% | [3] -10.1% | [4] -23.5% | [5] -16.6% | [6] -2.9%

OB(O)c1cccc(B(O)O)c1
inactive: [1] -4.2% | [2] -28.7% | [3] -3% | [4] -7.45% | [5] -21.9% | [6] -10.1%

CN1CCc2[nH]nc(-c3n[nH]c4c3CN(C)CC4)c2C1
inactive: [1] 15.8% | [2] 0.85% | [3] 10.5% | [4] -0.05% | [5] -8.6% | [6] 13.6%

Nc1cc2c(cc1Cl)-c1cc(Cl)ccc1C2=O
inactive: [1] 5.7% | [2] -9.65% | [3] -2.2% | [4] -24.4% | [5] -8.5% | [6] -8.5%

CCOS(=O)(=O)c1ccc(F)c([N+](=O)[O-])c1
inactive: [1] 7.3% | [2] 5.6% | [3] -1.9% | [4] -47% | [5] 2.65% | [6] -2.1%

CC(=O)Oc1ccc2c(c1)CCC1C2CCC2(C)CC(OC(C)=O)CC12 (stereo not given)
inactive: [1] 12.4% | [2] -10.3% | [3] -19.2% | [4] 2.95% | [5] 0.8% | [6] -21.8%

O=C(Nc1nc(C23CC4CC(CC(C4)C2)C3)cs1)c1cc2cc(Br)cc(Br)c2oc1=O
inactive: [1] -8.75% | [2] -13.8% | [3] 23.3% | [4] 19.9% | [5] -12.8% | [6] -8.4%

COC1C(=O)CCC2(CO2)C1(O)C1(C)OC1CC=C(C)C (stereo not given)
inactive: [1] -22.9% | [2] -34.4% | [3] -31.6% | [4] -5.2% | [5] -28.2% | [6] -25.8%

N#Cc1cc([N+](=O)[O-])ccc1NC(=O)C(=O)C(C(=O)/C=C/c1ccccc1)C1OC(=O)c2ccccc21 (stereo not given)
inactive: [1] -1.05% | [2] -15.9% | [3] -41.2% | [4] 5.55% | [5] -15.2% | [6] 8.95%

C#CC(C)(C)OC(=O)Nc1cccc(Cl)c1
inactive: [1] 12.8% | [2] -11.3% | [3] -16.1% | [4] -8.35% | [5] -20.6% | [6] 10.7%

CCOP(=O)(OCC)/C(C#N)=C/c1ccc2ccccc2c1
inactive: [1] -7.5% | [2] -5.05% | [3] -16.8% | [4] -16.3% | [5] 5% | [6] -13.6%

O=C(CCN1CCCCC1)C(O)(c1ccccc1)c1ccccc1
inactive: [1] 19.2% | [2] -2% | [3] 24.7% | [4] -6.05% | [5] -10.4% | [6] 14.2%

CC(=NCCN(CCN=C(C)c1c(O)cc(C)oc1=O)CCN=C(C)c1c(O)cc(C)oc1=O)c1c(O)cc(C)oc1=O
inactive: [1] 22.4% | [2] -4.3% | [3] 1.8% | [4] 11.4% | [5] 6.3% | [6] 21.8%

O=C(/C=C\c1ccccc1)OCc1ccccc1CN1CCCCC1
inactive: [1] 15.7% | [2] 11.7% | [3] 17.2% | [4] 14.6% | [5] 10.4% | [6] 12.8%

CCC(=O)COC(C)=O
inactive: [1] -3.75% | [2] -22% | [3] -6.05% | [4] -2.35% | [5] -3.75% | [6] 0.95%

CSc1ccc(OC(=O)NC2CCCCC2)cc1C
inactive: [1] 7.5% | [2] 22.4% | [3] 13.6% | [4] 6.25% | [5] 28.6% | [6] 14.8%

CCOC(NC(C)=O)C(O)c1ccc(Cl)cc1 (stereo not given)
inactive: [1] 20.1% | [2] 11.2% | [3] 13.1% | [4] -41.5% | [5] -9.9% | [6] 18.2%

NNC(=S)N/N=C/c1ccco1
inactive: [1] -9.6% | [2] -9.7% | [3] -29.4% | [4] -19.2% | [5] -8.7% | [6] -14.2%

CCOC(=O)C1=C(C)N(C2OC(COC(=O)c3ccccc3)C(OC(=O)c3ccccc3)C2OC(=O)c2ccccc2)C(=S)NC1c1ccccc1 (stereo not given)
inactive: [1] -0.8% | [2] -27.1% | [3] 10.6% | [4] -2.6% | [5] -4.85% | [6] -6.05%
